From PubChem BioAssay AID1529 (NMMLSC, 2009) come the findings set out here.

About 4,200 (1.4%) of roughly 290,000 compounds were called active.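 Rule for the calls: active = binding response more than 3 SD above or below the average of its plate-row segment, actives on both sides; inconclusive = wells at one plate position flagged as instrument error; inactive = the rest.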 The sample as a whole holds a higher share of actives than the screen did.

Sequence of Mitogen-activated protein kinase kinase kinase 3 (Homo sapiens) (Q99759 whole entry, looked up): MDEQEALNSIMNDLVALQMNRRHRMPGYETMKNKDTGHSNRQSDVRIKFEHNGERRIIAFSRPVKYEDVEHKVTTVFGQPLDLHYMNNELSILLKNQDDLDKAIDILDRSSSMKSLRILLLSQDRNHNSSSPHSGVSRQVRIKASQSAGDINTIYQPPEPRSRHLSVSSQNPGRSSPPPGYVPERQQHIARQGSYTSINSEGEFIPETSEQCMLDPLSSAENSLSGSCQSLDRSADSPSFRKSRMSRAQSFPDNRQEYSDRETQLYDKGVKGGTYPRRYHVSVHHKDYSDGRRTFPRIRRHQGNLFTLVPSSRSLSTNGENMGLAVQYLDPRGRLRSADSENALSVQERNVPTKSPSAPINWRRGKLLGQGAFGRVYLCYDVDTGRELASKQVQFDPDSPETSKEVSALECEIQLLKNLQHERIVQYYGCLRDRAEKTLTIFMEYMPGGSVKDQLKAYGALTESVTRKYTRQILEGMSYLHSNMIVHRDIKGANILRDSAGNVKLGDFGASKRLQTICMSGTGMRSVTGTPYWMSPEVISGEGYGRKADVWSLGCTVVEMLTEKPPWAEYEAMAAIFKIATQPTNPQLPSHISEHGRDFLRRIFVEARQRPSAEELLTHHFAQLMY

The experiment concerns the target Mitogen-activated protein kinase kinase kinase 3 (Homo sapiens) (UniProt Q99759). The experiment in a line: compounds raising or lowering MEK5 association with MEKK3 PB1 – biochemical, wildtype MEKK3, multiplex bead flow cytometry, Alexa488-MEK5, primary screen (AID 1529).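 Note: Alexa488 bead fluorescence after subtracting the streptavidin-only scavenger bead signal.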 The conditions noted are these: bead-based flow cytometry, Alexa488-MEK5 binding to MEKK3; at 10 µM; actives lie on both sides; 0 = blocked by unlabeled MEK5, 100 = vehicle. A general note: A flow cytometer gives signals particle by particle.
Take `O=C(O)/C(=C/c1cccnc1)NC(=O)c1ccccc1`: the binding response (% of control) is 156% (active).

As to `CCOC(=O)Cc1csc(NC(=O)CSc2nc(C)cc(=O)[nH]2)n1`, the binding response (% of control) was 58% [inhibitor] (active).

For the compound `O=C(NCCCN1CCCCCC1)c1ccc(N2CCCC2=O)cc1`, the binding response (% of control) was 108% (inactive).

Take `O=C(COc1ccccc1Cl)Nc1ccc(C(=O)c2ccc(C(=O)O)cc2)cc1`: the binding response (% of control) is 104% (inactive).

Regarding `COc1cccc(CNC(=O)CCC2CCCN(C(=O)c3ccc(F)c(Cl)c3)C2)c1` (centres undefined), the binding response (% of control) is 99% (inactive).

As for `CCO[C@@H]1OC(C(=O)N2CCOCC2)=C[C@H](C)[C@H]1CCCO`, the binding response (% of control) is 99% (inactive).

For the compound `OCc1ccc(OCCCOc2cccc3cccnc23)cc1`, the binding response (% of control) was 106% (inactive).

In the case of `COc1ccc(/C=C(\NC(=O)c2ccc(OC)c(OC)c2)C(=O)NCCc2c[nH]c3ccccc23)cc1`, the binding response (% of control) was 103% (inactive).

Regarding `O=C(CC(c1ccccc1)c1ccccc1)NCC(O)c1ccc([N+](=O)[O-])cc1` (centres undefined), the binding response (% of control) is 101% (inactive).

As to `Cc1ccc(C(=O)N2CCN(C(=O)N3CCOCC3)CC2)cc1`, the binding response (% of control) was 107% (inactive).

Regarding `CC(NCC(=O)Nc1cc(Cl)cc(Cl)c1)c1ccccc1` (centres undefined), the binding response (% of control) is 100% (inactive).

As for `Cc1cc(C)cc(NC(=O)CN2C(=O)c3ccccc3C2=O)c1`, the binding response (% of control) was 97% (inactive).

As for `COc1cc(NC(=O)C2CCN(c3cnccn3)CC2)cc(OC)c1`, the binding response (% of control) was 102% (inactive).

Consider `COc1ccccc1N1CCN(Cc2ccc(OC)c3ccccc23)CC1`, for which the binding response (% of control) was 105% (inactive).

`CC(=O)Nc1ccc(NC(=O)COc2ccc(-c3ccccc3)cc2)cc1`: the binding response (% of control) was 99% (inactive).

Turning to `Cc1cccc(OCCNC(=O)CSc2ccc(C(F)(F)F)cc2[N+](=O)[O-])c1`, the binding response (% of control) is 133% (active).

For `CC1CCCN(CC(=O)Nc2cc(Cl)ccc2Oc2ccccc2)C1` (centres undefined), the binding response (% of control) was 107% (inactive).

For `COc1ccccc1NC(=S)N1CCN(c2ccc(F)cc2)CC1`, the binding response (% of control) was 45% [inhibitor] (active).

On to `NC(=O)C1=C[C@@H](c2ccc3c(c2)OCO3)C[C@@H](OCCCCO)O1`, for which the binding response (% of control) was 102% (inactive).

As for `C=C(C)C1CC=C(C)/C(=N\NC(=O)CNc2ccccc2OC)C1` (centres undefined), the binding response (% of control) is 128% (active).

As to `COc1ccc(S(=O)(=O)NC(C)C(=O)NCc2ccncc2)cc1Cl` (centres undefined), the binding response (% of control) is 99% (inactive).

For `COC(=O)C1=CN(Cc2ccc(OC)cc2)C=C(C(=O)OC)C1c1ccc(O)c(OC)c1`, the binding response (% of control) is 104% (inactive).

With `COc1ccc(N2CCN(C(=O)CN3C(=O)COc4ccccc43)CC2)cc1`, the binding response (% of control) was 101% (inactive).

As for `COCCN1C=C2C(=O)C(C)(OC(=O)C3CCCC3)C(=O)C=C2C=C1c1ccsc1` (centres undefined), the binding response (% of control) is 133% (active).

Consider `COc1ccc(N(C(=O)c2snc(C(N)=O)c2N)C(C(=O)NC2CCCC2)c2ccco2)cc1OC` (centres undefined), for which the binding response (% of control) was 101% (inactive).

Turning to `Cc1c(S(=O)(=O)NC(C)c2ccccc2)c(=O)n(C)c(=O)n1C` (centres undefined), the binding response (% of control) was 101% (inactive).

Regarding `O=C(Cc1cccs1)Nc1cccc(-c2nc3ccccc3[nH]2)c1`, the binding response (% of control) was 107% (inactive).

Take `CS(=O)(=O)N1CCN(CC(=O)NC2CCCC2)CC1`: the binding response (% of control) was 99% (inactive).

On to `CCOC(=O)c1ccc(Nc2cc3ccccc3c(=O)[nH]2)cc1`, for which the binding response (% of control) is 100% (inactive).

As for `COc1ccc(C2CC(=O)Nc3cc(C)c(C)cc32)c(OC)c1OC` (centres undefined), the binding response (% of control) is 0% [inhibitor] (active).

For `CCCN1CCn2c3c(c4cc(Br)ccc42)CCCC31` (centres undefined), the binding response (% of control) was 96% (inactive).

As for `COc1ccc(OCC(=O)NNC(=O)c2cccc(C)c2)cc1`, the binding response (% of control) was 103% (inactive).

Take `O=C(c1ccco1)N1CCN(c2cccc(Cl)c2)CC1`: the binding response (% of control) was 2% [inhibitor] (active).

On to `CN1CCC(CN)(N2CCN(c3ccccc3)CC2)CC1`, for which the binding response (% of control) is 106% (inactive).

On to `CC1CN(C(=O)c2ccccc2NS(=O)(=O)c2cccc([N+](=O)[O-])c2)CC(C)O1` (centres undefined), for which the binding response (% of control) is 131% (active).

As to `COc1ccc(Cl)cc1NC(=O)CNc1ccccc1F`, the binding response (% of control) is 104% (inactive).

For the compound `CCc1c(C)sc(NC(=O)c2cccs2)c1C(N)=O`, the binding response (% of control) is 100% (inactive).

As for `C=CCN1C(=NC(=O)COc2ccccc2)SC2CS(=O)(=O)CC21` (centres undefined), the binding response (% of control) was 102% (inactive).

`CCCn1c(=N)n(CC(=O)c2ccc(Cl)c(Cl)c2)c2ccccc21`: the binding response (% of control) was 109% (inactive).

`CCCC[C@@H]1CN=C(N)N1CCc1cccc(F)c1`: the binding response (% of control) was 106% (inactive).

`COc1ccc(CNC(=O)C2CCN(S(=O)(=O)c3ccc(SC)cc3)CC2)cc1`: the binding response (% of control) is 101% (inactive).

Regarding `Cc1c(C(=O)N2CCCC2)c(S(=O)(=O)NCC(C)c2ccccc2)c(C)n1C` (centres undefined), the binding response (% of control) was 101% (inactive).

On to `COc1cccc(Nc2ncccc2C(=O)O)c1`, for which the binding response (% of control) was 3% [inhibitor] (active).

For `C/C(CC(=O)NC(C)(C)C)=N\NC(=O)c1ccco1`, the binding response (% of control) was 140% (active).

Take `CCCc1nnc(NC(=O)CCC(=O)NC2CC2)s1`: the binding response (% of control) is 96% (inactive).

For the compound `CCCn1nnnc1NCc1ccc(OC)cc1`, the binding response (% of control) is 111% (inactive).

For the compound `Brc1ccccc1C1N=C(c2ccccc2)NO1` (centres undefined), the binding response (% of control) is 103% (inactive).

Consider `Cc1ccc(S(=O)(=O)N(C)CC(=O)OCC(=O)Nc2ccccc2)cc1`, for which the binding response (% of control) is 94% (inactive).

Take `CCCCCC(O)(CCN1CCCCC1)c1ccccc1` (centres undefined): the binding response (% of control) is 104% (inactive).

As for `COc1ccc(CN2CC[C@H]3C=CC[C@@H](C(=O)N4CCOCC4)[C@H]3C2=O)cc1OC`, the binding response (% of control) is 98% (inactive).

Turning to `COCCNC(=S)Nc1cc(S(=O)(=O)N2CCOCC2)ccc1N1CCCCC1`, the binding response (% of control) is 99% (inactive).

`O=C(c1cccc([N+](=O)[O-])c1)N1CCN(C(=O)c2ccco2)CC1`: the binding response (% of control) was 100% (inactive).

Turning to `CCCc1nn(C)c2c(=O)[nH]c(-c3cc(S(N)(=O)=O)ccc3OCC)nc12`, the binding response (% of control) was 103% (inactive).

With `C=CCN1CN(S(=O)(=O)c2ccc(OC)cc2)c2nc3ccccc3nc21`, the binding response (% of control) was 100% (inactive).

Consider `CC(=O)Nc1ccc(N2CCOCC2)c(C(=O)Nc2cccc(C)c2)c1`, for which the binding response (% of control) is 2% [inhibitor] (active).

In the case of `O=C(NC1CCCC1)C(c1ccco1)N(C(=O)c1csnn1)c1ccccc1` (centres undefined), the binding response (% of control) was 100% (inactive).

For the compound `Clc1ccc(-c2nnc(SCc3nc4ccccc4s3)o2)cc1`, the binding response (% of control) is 150% (active).

With `COc1ccc(-c2[nH]ncc2CN(C)Cc2c(C)n[nH]c2C)c(OC)c1`, the binding response (% of control) is 0% [inhibitor] (active).

As for `CCOc1ccccc1NC(=O)COc1ccc(S(=O)(=O)N2CCCC2)cc1`, the binding response (% of control) was 98% (inactive).
